Experimental data from PubChem BioAssay AID1159580 (chemical genetic matrix, 2015).
Out of some 5,500 compounds screened, about 2,000 (36%) were called active. Another 18% or so got no clear call; they are omitted. Cut-off read from the data, not from the text of the source: active = normalized growth mostly below about 0.91 (no sharp cut-off); inconclusive = no clear call, values can overlap the other calls; inactive = mostly above about 0.92. The list shows a part of the results.

Assay: chemical genetic growth profiling, strain panel (AID 1159580);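 note: tested at 20 µM; growth read once vehicle control cultures reached saturation at 30 °C; 1 = growth at the plate median or of vehicle wells; lower values mean less growth of the strain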
Details: S. cerevisiae deletion strains, growth OD

Measured: normalized growth

O=C1c2ccccc2C(=O)C1(O)C1(O)C(=O)c2ccccc2C1=O
inactive: locus YHR030C, strain SLT2, hits give low values 1.04 | locus YHR079C, strain IRE1, hits give low values 1.04 | locus YJL095W, strain BCK1, hits give low values 1.04 | locus YJR066W, strain TOR1, hits give low values 0.953 | locus YLR113W, strain HOG1, hits give low values 1.03 | locus YNL183C, strain NPR1, hits give low values 0.984 | locus YOR231W, strain MKK1, hits give low values 1.05 | locus YPL256C, strain CLN2, hits give low values 1.07
